Reference: PubChem BioAssay (EPA / NIEHS)
Inconclusive results are not listed. Activity calls are given as the source filed them. The calls were made as follows: active = hit-call score of the fitted dose curve at least 0.9, where 1 is the maximum; inconclusive = response in the unintended direction; inactive = score below 0.9.

Experiment: CCTE_Harrill_HTTr_CellCount_MCF7: CCTE's Cell Proliferation Assessment for the High-Throughput Transcriptomics (HTTr) Platform, Harrill Lab (AID 2284012);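 also: cells exposed to compound for six hours; intended direction is loss of nuclei count meaning fewer cells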
From the text: This is a cell-based assay that evaluates cell viability and cell growth using high content imaging to count the number of Hoechst-labeled nuclei that are present in an assay well in 384-well format.This is a cell-based assay that evaluates cell viability and cell growth in MCF-7 cells. This was part of a full screening experiment. High content imaging is used to count the number of Hoechst-labeled nuclei that are present in an assay well in 384-well format.The assay component endpoint CCTE_Harrill_HTTr_CellCount_MCF7 was analyzed with bidirectional fitting relation to DMSO as the negative control and baseline of activity. Using a type of viability reporter, loss-of-signal activity can be used to understand changes in cell count. To generalize the intended target to other relatable targets, this assay endpoint is annotated to cell cycle, where the subfamily is cell count.
Chemicals were tested in MCF7 cells in an eight point dilution series with a six hour exposure duration.

outcome, inactive:
CCCC(=O)OCCc1ccccc1, Cc1ccc(-c2ccccc2)cc1, COc1ccc(COC(C)=O)cc1, Cc1[nH]c(=O)c(C#N)cc1-c1ccncc1, CCc1ccc(O)cc1, C[C@@H]1CCN(C(=O)[C@H](CCCN=C(N)N)NS(=O)(=O)c2cccc3c2NC[C@H](C)C3)[C@@H](C(=O)O)C1, CC1(C)O[C@@H]2[C@@H](CO[C@@]3(COS(N)(=O)=O)OC(C)(C)O[C@@H]23)O1, CCCCCCCCCC(=O)OC, CCOC(=O)[C@@H](C)Oc1ccc(Oc2nc3ccc(Cl)cc3o2)cc1, OCC#CCO, CCCCC1(COC(=O)CCC(=O)O)C(=O)N(c2ccccc2)N(c2ccccc2)C1=O, CCC1(c2ccccc2)C(=O)NCNC1=O, CCCC1O[C@@H]2C[C@H]3[C@@H]4CCC5=CC(=O)C=C[C@]5(C)[C@H]4[C@@H](O)C[C@]3(C)[C@]2(C(=O)CO)O1 (stereo not given in full), c1ccc2[nH]cnc2c1, C=C1CC[C@H](O)C/C1=C/C=C1\CCC[C@]2(C)[C@@H]([C@H](C)/C=C/[C@H](C)C(C)C)CC[C@@H]12, C[C@H]1O[C@@H](O[C@H]2[C@@H](O)C[C@H](O[C@H]3[C@@H](O)C[C@H](O[C@H]4CC[C@@]5(C)[C@H](CC[C@@H]6[C@@H]5C[C@@H](O)[C@]5(C)[C@@H](C7=CC(=O)OC7)CC[C@]65O)C4)O[C@@H]3C)O[C@@H]2C)C[C@H](O)[C@@H]1O, C=CCOC(=O)CCCCCC, Clc1ccc(C(c2ccccc2Cl)C(Cl)Cl)cc1 (stereo not given), Cc1ccc(S(N)(=O)=O)cc1, C1=CC2C3C=CC(C3)C2C1 (stereo not given), CC(C)(C)CC(C)(C)c1ccc(OCCOCC[N+](C)(C)Cc2ccccc2)cc1, CS(=O)(=O)c1ccc(C2=C(c3ccccc3)C(=O)OC2)cc1, CC(C)(C)c1ccc(C(=O)O)cc1, CC(=O)Nc1ccc(C(=O)CCl)cc1, OCc1cccc(Oc2ccccc2)c1, CC(C)(CO)[C@@H](O)C(=O)NCCC(=O)O, CN(C)CCOC(C)(c1ccccc1)c1ccccn1 (stereo not given), CC1(C)COCN1, COc1cc([C@@H]2c3cc4c(cc3[C@@H](O[C@@H]3O[C@@H]5CO[C@@H](C)O[C@H]5[C@H](O)[C@H]3O)[C@H]3COC(=O)[C@H]23)OCO4)cc(OC)c1O, OC[C@H]1O[C@@H](Oc2ccc(O)cc2)[C@H](O)[C@@H](O)[C@@H]1O, O=CCc1ccccc1, Cc1ccc(N)c(S(=O)(=O)O)c1, Clc1cc(Cl)c(-c2c(Cl)c(Cl)cc(Cl)c2Cl)cc1Cl, CC(O)C1CCCCC1 (stereo not given), COCCc1ccc(OCC(O)CNC(C)C)cc1 (stereo not given), Nc1ccn([C@H]2CS[C@@H](CO)O2)c(=O)n1, COC(=O)Nc1ccc(Cl)c(Cl)c1, CCCCCc1ccco1, CC1CCC(C(C)C)C(O)C1 (stereo not given)

AC50, active:
[O-]n1ccccc1=S.[O-]n1ccccc1=S.[Zn+2] 50 µM
